# NPC1 prom act – activators of NPC1 promoter; Potency, µM (series often up to 9.22 µM), without a hit: at the highest dose activation, hits mostly activators; 320,000 tested, 2.4% active; Huh7 NPC1 promoter luciferase reporter, 24 h; note: % of control where 0% means no effect; nearly all actives have a fitted effect of over 60% in size
#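 NPC1 promoter–luciferase Huh7 cells; 24 h compound; luminescence.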
# FLuc counter – inhibits or activates purified firefly luciferase, miR-21 counter-screen; P08659; purified FLuc, Km substrates, luminescence inhibition; Potency, µM (doses to about 57.5 µM), for inactives: at the highest dose activity change, negative = inhibition, usual class: inhibitors; 360,000 tested, 6.9% active;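 note: plate controls were vehicle for no effect and reference inhibitor for full effect; nearly all actives have a fitted effect of over 55% in size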
# Target sequence (P08659 whole entry, looked up): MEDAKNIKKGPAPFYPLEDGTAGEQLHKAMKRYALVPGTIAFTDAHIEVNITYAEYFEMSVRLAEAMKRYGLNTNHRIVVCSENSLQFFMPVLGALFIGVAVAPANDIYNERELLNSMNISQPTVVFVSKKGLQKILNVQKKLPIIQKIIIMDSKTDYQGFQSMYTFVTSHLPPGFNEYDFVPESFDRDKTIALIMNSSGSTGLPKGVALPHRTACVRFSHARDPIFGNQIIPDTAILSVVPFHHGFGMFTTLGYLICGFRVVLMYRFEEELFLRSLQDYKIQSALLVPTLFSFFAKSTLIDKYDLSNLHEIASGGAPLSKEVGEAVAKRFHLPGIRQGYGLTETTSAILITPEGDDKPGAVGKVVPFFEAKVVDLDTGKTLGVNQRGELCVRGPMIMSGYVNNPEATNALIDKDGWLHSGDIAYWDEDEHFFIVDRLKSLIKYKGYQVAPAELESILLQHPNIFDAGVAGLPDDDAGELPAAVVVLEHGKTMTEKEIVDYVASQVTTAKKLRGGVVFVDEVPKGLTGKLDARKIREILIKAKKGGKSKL
#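 Biochemical qHTS of compounds, final roughly 60 µM downward over six points, against 10 nM purified firefly luciferase using Km concentrations of substrates (10 uM D-luciferin, 10 uM ATP) in Tris acetate pH 7.5 buffer; luminescence output.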
# Rab9 promoter act – activators of Rab9 promoter. Potency, µM (doses to about 9.22 µM), without a hit: at the top dose activation, negative = inhibition, actives largely listed as activators. Huh7 Rab9 promoter-luciferase reporter, luminescence, 24 h. AID 485297. 320,000 tested, 2.8% active; note: % of control where 0% means no effect; nearly all actives have a fitted effect of over 60% in size
#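 Huh7 reporter line, Rab9 promoter upstream of luciferase. Compound exposure 24 h at 37 °C in reduced-serum medium with 10% FBS. Read-out: luminescence.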
# ELG1 genotoxic – inducers of genotoxicity in HEK293T ELG1-luciferase cells. Potency, µM (highest dose often 46 µM), for the others: top-dose activity change, positive = activation, most hits filed as activators. 330,000 tested, 1.3% active. HEK293T ELG1-luciferase reporter, luminescence, 16 h; note: % of control where 0% means no effect; nearly all actives have a fitted effect of over 60% in size
#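 DMSO vehicle served as control against compound-treated ELG1-luciferase HEK293T cells; exposure lasted 16 hr at 37 °C and 5% CO2, followed by ONE-Glo luminescence detection after 30 min.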
# ELG1 repair inh – blocks ELG1-dependent DNA repair in HEK293T cells | HEK293T ELG1-luciferase reporter, luminescence, 16 h; DNA damage induced by 5-fluorouridine | AID 504467 | 330,000 tested, 2.3% active | Potency, µM (doses to about 46.1 µM), for the others: at the top dose activity change, negative = inhibition, actives largely listed as inhibitors; note: % is set by controls: 0 for no effect and ±100 for the full control effect; nearly all actives have a fitted effect of over 55% in size
#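 Cells (2,000 per well) received 5-fluorouridine plus test compound or DMSO and were incubated 16 hr at 37 °C, 5% CO2. Luciferase activity was read by luminescence 30 min after ONE-Glo addition; signal suppression marked inhibition of damage-induced ELG1 function.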
# SMN2 splice enh – SMN2 splice variant enhancement | 210,000 tested, 2.8% active | HEK293 SMN2-luciferase splicing reporter, luminescence, 30-36 h | AID 1458 | Potency, µM (top dose mostly 46.1 µM), without a hit: at the highest dose activity change, positive = activation, most hits filed as activators; note: % of control where 0% means no effect; nearly all actives have a fitted effect of over 55% in size
#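 HEK293 cells carry an SMN2 […]–luciferase reporter in which exon 7 inclusion puts luciferase in frame. Cells were plated 10-12 h before compound addition, then incubated 30-36 h at 37C. ONE-Glo luminescence was read; sodium butyrate at 4.5 mM final served as control.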
# The depositor's hits bear a star; ? = inconclusive; . = no result given; [ ] = another dose, or the depositor's remark. Compounds with a hit are over-represented: about 9.2% of the library has one in this group of screens. Calls come from the whole dose curve; as a rule, active = well fitted curve in the direction sought with a large enough effect; inconclusive = small, poorly fitted or top-dose-only effect, or another doubt; inactive = no such curve, though single readings can be large; an effect the other way counts as inactive or inconclusive. Potency is the fitted concentration of half-maximal effect.
SMILES,NPC1 prom act,FLuc counter,Rab9 promoter act,ELG1 genotoxic,ELG1 repair inh,SMN2 splice enh
CCOC(=O)C1=C(C)NC(SC)=C(C#N)C1CC(C)C (stereo not given),-33.1%,-1.4%,-22.9%,-0.7%,10.3µM*,.
Cn1cnc2c(=O)oc3ccc(S(=O)(=O)N4CCN(c5cccc(Cl)c5)CC4)cc3c21,.,-0.6%,.,.,.,.
N/C(=N\OC(=O)CCC1CCCC1)c1ccncc1,-3.9%,13.5µM*,1.7%[1.84 µM],8.7%,?,2.8%
CCn1cc(C(=O)NCCCN2CCCC(C)C2)c(=O)c2cc(S(=O)(=O)N(C)C3CCCCC3)ccc21 (stereo not given),2.0%,0.2%,-6.4%,1.0%,7.6%,-0.9%
C[C@@H]1CN([C@H](C)CO)C(=O)Cc2cc(NC(=O)Nc3ccccc3)ccc2O[C@@H]1CN(C)Cc1ccc2c(c1)OCO2,.,.,.,-12.6%,16.4µM*,.
Cc1ccc(C(=O)Nc2cc(Cl)ccc2OC(=O)c2ccc(C)cc2)cc1,?,21.3µM*,3.98µM*,23.1%,?,14.1µM*
COc1ccc(S(=O)(=O)N2CCOC23CCN(S(=O)(=O)c2cc(F)ccc2F)CC3)cc1,-1.9%,1.2%,0.8%,0.6%,-4.9%,.
Cc1ccc(OCc2nc(-c3ccccn3)no2)c(Br)c1,0.1µM*,0.213µM*,0.282µM*,0.326µM*,?,-61.5%
CN1c2ccsc2C(O)=C(C(=O)Nc2ccccc2)S1(=O)=O,-0.2%,15.1µM*,2.8%,0.2%,?,18.3%
CCCC(=O)Nc1nnc(CCc2ccccc2)s1,4.0%,-5.1%,4.9%,-2.6%,21.7%,.
Cc1ccc(C(=O)NCCCc2ccccc2)c(Cl)c1,2.51µM*,8.49µM*,2.24µM*,?,?,.
CCOCCCNC(=S)N1CCN(c2nc(-c3ccc(F)cc3)cs2)CC1,-12.0%,?,-22.1%,-6.7%,?,.
O=C(NCc1ccc2c(c1)OCO2)c1nn2cccnc2c1Cl,.,3.7%,.,.,.,-1.4%
O=C(Nc1cc(C(F)(F)F)ccc1N1CCOCC1)c1cn2ccccc2n1,0.2%,7.9%,6.1%,-1.8%,-12.9%,9.8%
Oc1ccc(/C=N/N2CCCCC2)c(O)c1O,-3.3%,?,0.0%,-5.6%,-7.9%,.
O=C(COc1ccc(F)cc1)NCC1(N2CCCCC2)CCCCC1,-1.8%,10.3%,-1.6%,1.4%,30.0%,.
C[C@H]1CN([C@@H](C)CO)C(=O)c2cccc(NC(=O)Nc3ccc(C(F)(F)F)cc3)c2O[C@@H]1CN(C)C(=O)Nc1ccc(F)cc1,.,.,.,-5.3%,?,.
Cc1cc(-c2csc(N)n2)c(C)n1Cc1ccco1,0.3%,?,-0.3%,-2.5%,6.8%,?
COc1ccc(/C=N/NC(=O)C(=O)NCc2cccnc2)cc1,1.1%,-13.4%,-1.0%,-21.0%,10.4%,-7.3%
COc1ccc(S(=O)(=O)NCc2cccn2Cc2cc(C)ccc2C)cc1OC,.,2.0%,.,.,.,.
Cc1cc(C(=O)O)ccc1N/C=C1\CCCC(C)C1=O (stereo not given),?,0.953µM*,?,?,?,?
COc1ccc(Cn2c(CCC(=O)Nc3cccc(Cl)c3)nc3cccnc32)cc1,.,1.2%,.,.,.,-0.2%
Cc1cc(C)n(CC(=O)N/N=C/c2cccs2)n1,-2.4%,16.9µM*,3.1%,6.7%,?,-7.2%
CC(C)(C)Cc1nc(-c2ccccn2)no1,?,?,?,18.4µM*,?,?
COc1ccc(CNC(=S)Nc2ccccc2-c2ccccc2)cc1,0.0%,-9.2%,-1.4%,-9.4%,-16.2%,1.2%
SMILES,NPC1 prom act,FLuc counter,Rab9 promoter act,ELG1 genotoxic,ELG1 repair inh,SMN2 splice enh
O=C(Nc1ccc(F)cc1)c1c(Cl)nc2ccccn12,19.0%,?,24.3%,?,?,?
COc1ccc(C)cc1NC(=O)C1CCN(S(=O)(=O)c2cccc3cccnc23)CC1,-2.3%,-4.8%,0.4%,-9.9%,23.1µM*,-15.0%
CN(Cc1nc2ccccc2c(=O)[nH]1)C(=O)c1cccc(NC(=O)c2cccs2)c1,.,.,.,-5.1%,?,.
CCCCc1nc2cc(C(=O)N3CCCCC3C(=O)OC)ccc2o1 (stereo not given),?,15.1µM*,2.82µM*,?,?,.
Cc1cc(C(F)(F)F)c(C#N)c(SCC(=O)Nc2nc3cc(Br)ccc3s2)n1,28.7%,-21.4%,3.16µM*,5.1%,?,-57.9%
Cc1ccc(NC(=O)Nc2nc3ccccc3s2)cc1NC(=O)Nc1nc2ccccc2s1,14.8%,?,0.5%,-6.1%,8.1%,.
O=S(=O)(c1ccc(Cl)cc1)c1nc(-c2ccco2)oc1SCc1ccccc1F,.,1.7%,.,.,.,20.3%
Cc1ccc(CNC(=O)Cn2c(=O)cc(C)c3c(C)nn(-c4cccc(F)c4)c32)cc1,.,-0.9%,.,.,.,.
CC(C)NC(=O)c1ccc2c(c1)S(=O)(=O)c1ccccc1C2=O,-0.2%,1.2%,-9.4%,-3.5%,-12.8%,5.5%
Cc1cnc(NC(=O)c2ccc(-c3nc4ccccc4s3)o2)s1,29.8%,16.9µM*,13.4%,-4.5%,?,0.3%
Cc1nn(-c2nnc(NCc3ccccc3)nn2)c(C)c1Br,22.8%,21.3µM*,?,?,?,.
Cc1ccc(C)c(C(=O)N(Cc2nc(-c3ccc(Cl)cc3)no2)C(C)C)c1,1.3%,0.3%,-7.4%,-7.6%,20.6µM*,-28.3%
Cc1nc(-c2ccc(NC(=O)C3CC3)cc2)cs1,2.51µM*,10.7µM*,2.82µM*,20.6µM*,?,.
Cc1ccccc1OCc1nc2ccccc2c(=O)n1/N=C/c1ccco1,13.9%,?,12.1%,-1.9%,?,6.8%
Cc1c(NC(=O)c2ccc(-c3cccc([N+](=O)[O-])c3)o2)c(=O)n(-c2ccccc2)n1C,-3.1%,-0.2%,-6.2%,-2.4%,?,-2.2%
CCOc1ccccc1NC(=S)NC(=O)c1ccco1,-0.4%,?,3.5%,1.3%,7.0%,.
COc1ccc(C(=O)C(CCC(CNC(C)(C)C)C(=O)c2ccc(OC)cc2)CNC(C)(C)C)cc1 (stereo not given),-2.1%,2.8%,-13.3%,-4.4%,8.2µM*,-60.0%
O=C(N/N=C/c1cc2c(cc1Cl)OCO2)c1ccc2c(c1)OCCO2,3.6%,7.57µM*,18.7%,9.2%,?,.
CCOC(=O)c1ccc(Nc2ncnc3c2cnn3-c2cccc(Cl)c2)cc1,.,-14.2%,.,.,.,.
CCN(CC)S(=O)(=O)c1cccc(-c2nnc(SCCCC(=O)c3ccc(F)cc3)o2)c1,-2.5%,-1.8%,-4.9%,-18.0%,16.4µM*,-42.2%
CCCCNCc1cc(OCC)c(OCC)cc1Br,-2.0%,5.8%,-2.3%,-3.0%,0.0%,-13.4%
COc1cc(CN(C2CC2)S(=O)(=O)c2ccccc2Br)cc(OC)c1,.,.,.,-1.6%,?,.
C=CCc1ccccc1OCC(O)CN1C(=O)c2ccccc2C1=O (stereo not given),-3.1%,-12.1%,3.5%,-1.5%,2.1%,.
